Assay results: PubChem BioAssay (EPA / NIEHS)
Activity calls are given as the source filed them. Rule for the calls: active = hit-call score of the fitted dose curve at least 0.9, where 1 is the maximum; inactive = score below 0.9.

Columns and labels:
Details in all cases: mRNA level, 48 h; actives raise or lower the signal
[1] = read-out: 3-Hydroxy-3-Methylglutaryl-CoA Synthase 2 (HMGCS2), HMGCS2 (gene 3158); experiment: LTEA_HepaRG_HMGCS2: Life Technologies and Expression Analysis (LTEA) Assay for 3-Hydroxy-3-Methylglutaryl-CoA Synthase 2 (HMGCS2) using HepaRG (AID 2283504)
Method in brief: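 Differentiated human HepaRG cells were exposed in duplicate for 48 h in serum-free induction medium to eight concentrations (top 100 uM, half-log steps, 0.5% DMSO). HMGCS2 mRNA was quantified by TaqMan qRT-PCR, normalised to ACTB, GAPDH and POLR2A, then fitted bidirectionally against DMSO.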

HGF (gene 3082) = experiment: LTEA_HepaRG_HGF: Life Technologies and Expression Analysis (LTEA) Assay for Hepatocyte Growth Facto (HGF) using HepaRG (AID 2283505)
Method in brief: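 Differentiated human HepaRG cells in serum-free induction medium were exposed in duplicate for 48 h to eight concentrations (top 100 uM, half-log steps, 0.5% DMSO). HGF mRNA was quantified by qRT-PCR, normalized to ACTB, GAPDH and POLR2A.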

[2] = read-out: Insulin Like Growth Factor 1 (IGF1), IGF1 (gene 3479); experiment: LTEA_HepaRG_IGF1: Life Technologies and Expression Analysis (LTEA) Assay for Insulin Like Growth Factor 1 (IGF1) using HepaRG (AID 2283506)
Method in brief: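 Differentiated human HepaRG cells were dosed for 48 h in serum-free induction medium with 0.5% DMSO, eight half-log concentrations up to 100 uM, in duplicate. IGF1 mRNA was quantified by qRT-PCR normalized to ACTB, GAPDH, POLR2A; bidirectional fitting versus DMSO.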

[3] = read-out: Intercellular Adhesion Molecule 1 (ICAM1), ICAM1 (gene 3383); experiment: LTEA_HepaRG_ICAM1: Life Technologies and Expression Analysis (LTEA) Assay for Intercellular Adhesion Molecule 1 (ICAM1) using HepaRG (AID 2283507)
Method in brief: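 Differentiated HepaRG cells in serum-free induction medium were exposed in duplicate for 48 h to eight half-log concentrations up to 100 uM in 0.5% DMSO. Transcript levels were measured by qRT-PCR normalized to ACTB, GAPDH and POLR2A; bidirectional fits relative to DMSO.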

[4] = read-out: Insulin-like growth factor-binding protein 1 (IGFBP1), IGFBP1 (gene 3484); experiment: LTEA_HepaRG_IGFBP1: Life Technologies and Expression Analysis (LTEA) Assay for Insulin-like growth factor-binding protein 1 (IGFBP1) using HepaRG (AID 2283508)
Method in brief: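 Differentiated human HepaRG cells in serum-free induction medium were exposed in duplicate for 48 h to eight concentrations, top 100 uM with half-log dilutions, in 0.5% DMSO. Transcript levels came from qRT-PCR normalised to ACTB, GAPDH and POLR2A, fitted bidirectionally against DMSO.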

[5] = read-out: Interleukin 6 (IL6), IL6 (gene 3569); experiment: LTEA_HepaRG_IL6: Life Technologies and Expression Analysis (LTEA) Assay for Interleukin 6 (IL6) using HepaRG (AID 2283509)
Method in brief: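 HepaRG cells exposed in duplicate for 48 h to eight half-log concentrations, top 100 uM, in 0.5% DMSO serum-free induction medium. mRNA measured by qRT-PCR, normalized to ACTB, GAPDH and POLR2A. Bidirectional fit versus DMSO.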

[6] = read-out: Interleukin 6 Receptor (IL6R), IL6R (gene 3570); experiment: LTEA_HepaRG_IL6R: Life Technologies and Expression Analysis (LTEA) Assay for Interleukin 6 Receptor (IL6R) using HepaRG (AID 2283510)
Method in brief: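 Differentiated human HepaRG cells, plated 48 h then switched to serum-free induction medium, were dosed in duplicate for 48 h at eight half-log concentrations up to 100 uM in 0.5% DMSO. IL6R mRNA quantified by qRT-PCR, normalized to ACTB/GAPDH/POLR2A; bidirectional fit versus DMSO.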

[7] = read-out: Potassium channel subfamily K member 1 (KCNK1), KCNK1 (gene 3775); experiment: LTEA_HepaRG_KCNK1: Life Technologies and Expression Analysis (LTEA) Assay for Potassium channel subfamily K member 1 (KCNK1) using HepaRG (AID 2283511)
Method in brief: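 Differentiated HepaRG cells, 48 h exposure in serum-free induction medium with 0.5% DMSO; 8 concentrations, half-log from 100 uM, duplicate. KCNK1 mRNA by qRT-PCR, normalized to ACTB, GAPDH, POLR2A; bidirectional fit vs DMSO.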

[8] = read-out: Keratin 19 (KRT19), KRT19 (gene 3880); experiment: LTEA_HepaRG_KRT19: Life Technologies and Expression Analysis (LTEA) Assay for Keratin 19 (KRT19) using HepaRG (AID 2283512)
Method in brief: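 Differentiated human HepaRG cells, plated 48 h, were exposed in duplicate for 48 h in serum-free induction medium to eight half-log concentrations up to 100 uM in 0.5% DMSO. KRT19 mRNA was quantified by qRT-PCR, normalized to ACTB, GAPDH and POLR2A, and fitted bidirectionally versus DMSO.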

[9] = read-out: JUN Transcription Factor, JUN (gene 3725); experiment: LTEA_HepaRG_JUN: Life Technologies and Expression Analysis (LTEA) Assay for JUN Transcription Factor using HepaRG (AID 2283513)
Method in brief: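 Differentiated HepaRG cells were exposed to chemicals for 48 h in serum-free induction medium, 8 concentrations from 100 uM in half-log steps, 0.5% DMSO vehicle, in duplicate. JUN mRNA was quantified by TaqMan qRT-PCR, normalized to ACTB, GAPDH, POLR2A.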

[10] = read-out: Lipase C (LIPC), LIPC (gene 3990); experiment: LTEA_HepaRG_LIPC: Life Technologies and Expression Analysis (LTEA) Assay for Lipase C (LIPC) using HepaRG (AID 2283514)
Method in brief: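 HepaRG cells, 48 h after plating, treated in duplicate for 48 h in serum-free induction medium over 8 half-log concentrations from 100 uM, 0.5% DMSO. LIPC mRNA by TaqMan qRT-PCR normalized to ACTB/GAPDH/POLR2A; bidirectional fit versus DMSO.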

[11] = read-out: Lipoprotein lipase (LPL), LPL (gene 4023); experiment: LTEA_HepaRG_LPL: Life Technologies and Expression Analysis (LTEA) Assay for Lipoprotein lipase (LPL) using HepaRG (AID 2283515)
Method in brief: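 Differentiated HepaRG cells, plated 48 h, then exposed 48 h in serum-free induction medium to 8 concentrations (top 100 uM, half-log steps) in 0.5% DMSO, duplicate. LPL mRNA measured by qRT-PCR, normalized to ACTB, GAPDH and POLR2A.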

[12] = read-out: matrix metalloproteinase-10 (MMP10), MMP10 (gene 4319); experiment: LTEA_HepaRG_MMP10: Life Technologies and Expression Analysis (LTEA) Assay for matrix metalloproteinase-10 (MMP10) using HepaRG (AID 2283517)
Method in brief: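 Differentiated HepaRG cells in serum-free induction medium exposed 48 h in duplicate to 8-point half-log series up to 100 uM in 0.5% DMSO. mRNA quantified by qRT-PCR, normalised to ACTB, GAPDH, POLR2A; bidirectional fit versus DMSO.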

MYC, MYC (gene 4609) = experiment: LTEA_HepaRG_MYC: Life Technologies and Expression Analysis (LTEA) Assay for MYC using HepaRG (AID 2283518)
Method in brief: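 Differentiated human HepaRG cells, plated 48 h then switched to serum-free induction medium, were exposed in duplicate for 48 h to 8-point half-log series up to 100 uM in 0.5% DMSO. MYC mRNA measured by qRT-PCR, normalized to ACTB/GAPDH/POLR2A.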

[13] = read-out: matrix metalloproteinase-3 (MMP3), MMP3 (gene 4314); experiment: LTEA_HepaRG_MMP3: Life Technologies and Expression Analysis (LTEA) Assay for matrix metalloproteinase-3 (MMP3) using HepaRG (AID 2283519)
Method in brief: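 HepaRG cells (~100,000/well) in serum-free induction medium were dosed in duplicate for 48 h with an 8-point half-log series from 100 uM, 0.5% DMSO. MMP3 mRNA was quantified by Fluidigm TaqMan qRT-PCR, normalized to three housekeeping genes.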

[14] = read-out: Nuclear factor NF-kappa-B p105 subunit (Homo sapiens) (UniProt P19838); experiment: LTEA_HepaRG_NFKB1: Life Technologies and Expression Analysis (LTEA) Assay for Nuclear Factor Kappa B Subunit 1 (NFKB1) using HepaRG (AID 2283521)
Method in brief: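 Differentiated human HepaRG cells in serum-free induction medium with 0.5% DMSO were exposed for 48 h to eight half-log concentrations, top 100 uM, in duplicate. NFKB1 mRNA measured by Fluidigm TaqMan qRT-PCR, normalised to ACTB, GAPDH and POLR2A; bidirectional fit versus DMSO.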

[15] = read-out: Protein phosphatase 2A (PPP2R4), PTPA (gene 5524); experiment: LTEA_HepaRG_PPP2R4: Life Technologies and Expression Analysis (LTEA) Assay for Protein phosphatase 2A (PPP2R4) using HepaRG (AID 2283522)
Method in brief: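 Differentiated HepaRG cells in serum-free induction medium were exposed in duplicate for 48 h to eight concentrations, top 100 uM with half-log dilutions, in 0.5% DMSO. PPP2R4 mRNA was quantified by TaqMan qRT-PCR, normalized to ACTB, GAPDH and POLR2A.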

[16] = read-out: Phosphatase and tensin (PTEN), PTEN (gene 5728); experiment: LTEA_HepaRG_PTEN: Life Technologies and Expression Analysis (LTEA) Assay for Phosphatase and tensin (PTEN) using HepaRG (AID 2283523)
Method in brief: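 HepaRG cells, 48 h after plating, exposed in duplicate for 48 h in serum-free induction medium to 8 half-log concentrations up to 100 uM (0.5% DMSO). PTEN mRNA by qRT-PCR, normalized to ACTB, GAPDH, POLR2A; bidirectional fit versus DMSO.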

[17] = read-out: MicroRNA 122 (MIR122), gene 406906; experiment: LTEA_HepaRG_MIR122: Life Technologies and Expression Analysis (LTEA) Assay for MicroRNA 122 (MIR122) using HepaRG (AID 2283516); note: the transcript read is the microRNA miR-122
Method in brief: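 Differentiated human HepaRG cells were exposed 48 h in serum-free induction medium to eight half-log concentrations (top 100 uM, 0.5% DMSO). Transcript level was measured by TaqMan qRT-PCR, normalized to ACTB, GAPDH and POLR2A, and fitted bidirectionally versus DMSO.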

[18] = read-out: Paternally Expressed 10 (PEG10), PEG10 (gene 23089); experiment: LTEA_HepaRG_PEG10: Life Technologies and Expression Analysis (LTEA) Assay for Paternally Expressed 10 (PEG10) using HepaRG (AID 2283520)
Method in brief: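 Differentiated HepaRG cells, plated 48 h then switched to serum-free induction medium, were exposed in duplicate for 48 h to eight half-log concentrations topping at 100 uM in 0.5% DMSO. PEG10 mRNA was quantified by TaqMan qRT-PCR, normalised to ACTB, GAPDH and POLR2A.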

Measured: AC50

Sequence of Nuclear factor NF-kappa-B p105 subunit (Homo sapiens) (P19838 whole entry, looked up): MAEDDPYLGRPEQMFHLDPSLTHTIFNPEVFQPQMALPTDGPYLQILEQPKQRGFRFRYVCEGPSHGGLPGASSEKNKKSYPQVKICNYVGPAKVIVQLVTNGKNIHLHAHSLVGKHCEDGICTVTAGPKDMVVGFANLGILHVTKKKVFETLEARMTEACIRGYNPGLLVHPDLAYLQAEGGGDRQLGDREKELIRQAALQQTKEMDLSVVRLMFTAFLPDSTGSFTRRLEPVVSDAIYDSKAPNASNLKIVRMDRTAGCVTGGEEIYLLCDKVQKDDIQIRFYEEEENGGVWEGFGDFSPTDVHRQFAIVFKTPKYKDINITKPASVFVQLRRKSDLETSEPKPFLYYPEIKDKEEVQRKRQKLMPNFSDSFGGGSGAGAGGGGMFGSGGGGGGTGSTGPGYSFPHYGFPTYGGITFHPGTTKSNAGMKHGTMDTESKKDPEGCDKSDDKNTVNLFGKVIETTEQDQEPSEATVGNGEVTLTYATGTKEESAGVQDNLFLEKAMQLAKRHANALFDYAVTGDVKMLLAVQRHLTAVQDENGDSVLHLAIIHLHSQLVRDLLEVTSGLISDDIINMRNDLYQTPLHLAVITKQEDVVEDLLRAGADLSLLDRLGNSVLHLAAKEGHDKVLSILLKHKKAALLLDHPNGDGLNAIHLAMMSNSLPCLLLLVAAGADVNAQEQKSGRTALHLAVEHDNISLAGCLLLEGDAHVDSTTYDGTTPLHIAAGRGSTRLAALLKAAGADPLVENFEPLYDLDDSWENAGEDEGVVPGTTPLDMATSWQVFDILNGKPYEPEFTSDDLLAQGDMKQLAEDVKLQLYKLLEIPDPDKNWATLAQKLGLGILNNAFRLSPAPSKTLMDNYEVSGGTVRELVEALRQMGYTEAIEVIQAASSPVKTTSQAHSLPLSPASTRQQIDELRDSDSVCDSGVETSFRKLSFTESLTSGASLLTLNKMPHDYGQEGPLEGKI

CC(C)CCO
not listed: [17] | [18]
inactive: all other assays above

O=C1OC(=O)C2C3C=CC(C3)C12 (centres undefined)
not listed: [4] | [6] | [14]
inactive: all other assays above

CC(C)CC(C)(O)C#CC(C)(O)CC(C)C (centres undefined)
not listed: [4] | [6]
inactive: all other assays above

Cc1ccc(S(=O)(=O)O)cc1C
not listed: [4] | [13] | [14] | [18]
inactive: all other assays above

COc1cccc(-c2ccc(/C=C\CN3CCCCCC3)cc2Cl)c1
inactive: HGF (gene 3082) | [6] | [17] | [15] | [16]
active: [1] 83.9 µM | [2] 66.7 µM | [3] 75.7 µM | [5] 74.8 µM | [7] 79.3 µM | [8] 45.2 µM | [9] 73.9 µM | [10] 70.6 µM | [11] 79 µM | [12] 71.3 µM | MYC, MYC (gene 4609) 81.1 µM | [13] 69.3 µM | [18] 59 µM | [14] 45.2 µM

CC[C@H]1CC[C@H](NCc2cc3c(cc2OC)[C@H]2C[C@H]2C(=O)N3C)[C@H](c2ccccc2)N1
active: [11] 50 µM
not listed: [13] | [18]
inactive: all other assays above

CCOC(=O)COc1ccc2c(c1)CC(NCC(O)c1cccc(Cl)c1)CC2 (centres undefined)
active: [8] 2.77 µM | [10] 45.8 µM
not listed: [4] | [18]
inactive: all other assays above
